Test results taken from PubChem BioAssay AID488969 (Vanderbilt High Throughput Screening Facility, 2010).
Whole data set: some 110,000 compounds, median “z-score” near -0.1, cut for the highest 2% near 2. The entries come from a sample that favours the highest values as a whole. Activity calls are given as the source filed them.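 How the source made its calls: active means z-score in the third read window above 3 or below -3; inactive means the rest.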

target: Metabotropic glutamate receptor 8 (Rattus norvegicus) (UniProt P70579); test: rat mGluR8 modulators via GIRK flux, primary screen, cell-based, thallium flux, HTS (AID 488969); settings: HEK293 rat mGluR8, GIRK (G protein-gated inwardly rectifying potassium channel) thallium flux, FluoZin2; at 10 µM; stronger effect = higher value; submaximal glutamate (EC20) added with thallium
Sequence (P70579 whole entry, looked up): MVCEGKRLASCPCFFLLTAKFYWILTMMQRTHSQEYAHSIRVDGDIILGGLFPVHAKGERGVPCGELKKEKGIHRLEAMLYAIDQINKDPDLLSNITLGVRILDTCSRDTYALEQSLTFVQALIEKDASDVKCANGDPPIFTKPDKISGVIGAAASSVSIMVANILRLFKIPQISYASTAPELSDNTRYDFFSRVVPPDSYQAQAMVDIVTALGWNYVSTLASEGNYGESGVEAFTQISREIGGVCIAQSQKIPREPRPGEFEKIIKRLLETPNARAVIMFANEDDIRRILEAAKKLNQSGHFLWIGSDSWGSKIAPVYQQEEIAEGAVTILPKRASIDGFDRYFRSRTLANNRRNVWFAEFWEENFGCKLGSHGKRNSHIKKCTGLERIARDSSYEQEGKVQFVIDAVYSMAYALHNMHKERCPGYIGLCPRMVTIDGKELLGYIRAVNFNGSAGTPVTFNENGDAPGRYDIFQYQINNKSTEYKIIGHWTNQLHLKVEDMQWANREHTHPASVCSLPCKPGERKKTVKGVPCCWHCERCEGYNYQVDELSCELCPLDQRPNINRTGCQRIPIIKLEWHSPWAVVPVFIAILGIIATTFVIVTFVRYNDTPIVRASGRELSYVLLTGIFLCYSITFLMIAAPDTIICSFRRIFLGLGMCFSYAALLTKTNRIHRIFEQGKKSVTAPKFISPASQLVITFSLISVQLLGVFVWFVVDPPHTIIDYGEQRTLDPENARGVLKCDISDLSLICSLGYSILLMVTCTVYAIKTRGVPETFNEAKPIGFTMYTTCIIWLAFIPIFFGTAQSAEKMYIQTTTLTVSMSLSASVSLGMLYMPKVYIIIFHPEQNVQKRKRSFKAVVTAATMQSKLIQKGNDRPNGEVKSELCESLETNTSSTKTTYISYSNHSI

Compound	z-score
CCOc1ccc(N(CC(=O)NCC2CCCO2)C(=O)CCC(=O)Nc2ccccn2)cc1 (centres undefined)	-1.08
CC12CCC(C(=O)N3CCCc4ccccc43)(CC1=O)C2(C)C (centres undefined)	3.5 (active)
CCOc1ccc(CC(=O)Nc2c(C(N)=O)oc3ccc(Br)cc23)cc1OCC	-0.0702
O=C(N/N=C/c1ccc([N+](=O)[O-])s1)c1ccncc1	-0.428
Cc1ccc(C)c(S(=O)(=O)N2C(=S)NC(=O)C2C(C)C)c1 (centres undefined)	0.0469
O=C(Nc1nc2ccc(Cl)cc2s1)c1ccco1	-0.371
Cc1ccc2oc(-c3cccc(NC(=O)Cc4cccs4)c3)nc2c1	0.0421
Oc1ccc2ccccc2c1N=Nc1ccccn1	2.19
Cc1ccc(NC(=O)Cn2cccc2)cc1Cl	2.51
Cc1cc(C)cc(NC(=O)C(Nc2ccccc2)c2ccccc2)c1 (centres undefined)	0.168
CC(C)(C)c1ccc(-c2cc(N)n[nH]2)cc1	0.498
O=C(NCc1ccc(F)cc1)c1cc(S(=O)(=O)N2CCOCC2)ccc1F	0.0221
O=C(NNC(=S)Nc1ccccc1)C1CC1	-0.336
O=C(CN1CCN(CC(=O)Nc2ccccn2)CC1)Nc1ccccn1	-0.212
COc1ccc(OCC(=O)N2CCN(c3nnc(-c4ccccc4)c4ccccc34)CC2)cc1	0.267
CC1(C)Cc2c(sc3[nH]c(=S)n(Cc4ccccc4)c(=O)c23)CO1	14.5 (active)
CC(C)(C)n1ncc2c(=O)n(Cc3ccc(Cl)cc3Cl)cnc21	-1.25
CCSc1nnc(NC(=O)CSc2nnc(-c3c[nH]c4ccccc34)n2CC)s1	-1.46
CCc1ccc(S(=O)(=O)Nc2c(C)nn(C)c2C)cc1	-0.343
CN(C)c1ccnc(-n2cccc2/C=N/OCc2cccc(F)c2)c1C#N	-0.0405
O=C(O)CCCn1nc(C(F)(F)F)c2c1CCCCC2	-0.241
O=C(O)CCN1C(=O)/C(=C\c2ccc(-c3nc4ccccc4s3)o2)SC1=S	2.49

Compound	z-score
COc1cc(C(=O)N(Cc2ccco2)Cc2cc3ccccc3[nH]c2=O)cc(OC)c1OC	-0.671
COc1ccc(-c2cc3nc(C4CCN(C(=O)OC(C)(C)C)CC4)c(C(=O)O)cn3n2)cc1	-0.691
O=C1NC(=S)SC1=C1CCCCCC1	17.1 (active)
O=C(Nc1nc2ccccc2s1)c1ccc(Cl)s1	1.22
Cc1noc(C(=O)NCc2ccccc2)c1Cl	-0.324
CSc1nnc(CSc2cc(C)nc(N(C)C)n2)o1	-0.325
Cc1nnc(SCC(=O)N2CCCc3ccccc32)[nH]c1=O	-0.411
COc1ccc(/C=C/C(=O)Nc2ccc(N3CCOCC3)cc2)cc1	-0.219
C=C(C)[C@H]1CC=C(C)/C(=N/NC(=O)CNc2ccccc2OC)C1	0.284
CC1=C/C(=N\OS(=O)(=O)c2ccccc2)C=CC1=O	3
Cc1ccc(C)c(Nc2c([N+](=O)[O-])cc(C(=O)N3CC(=O)Nc4ccccc43)cc2[N+](=O)[O-])c1	4.62 (active)
COc1ccc(C(=O)Cn2nnc(-c3ccccc3F)n2)cc1	-0.251
CN(CCC#N)C(=O)Cn1nc(Cc2ccncc2)c2ccccc2c1=O	1.89
CCOc1ccc(CCNC(=O)C2CCN(C(=O)N(C)C)CC2)cc1OCC	0.862
CS(=O)(=O)Nc1ccc2c(c1)nc1n2CCOC1	-0.149
CCCCN(CCCNC(=O)C1CCN(S(=O)(=O)N2CCOCC2)CC1)c1ccccc1	-1.17
O=C(OC1CCCCC1=O)c1cccc(S(=O)(=O)NCc2ccccc2)c1 (centres undefined)	-0.182
Cc1ccsc1/C=N/n1c(C2CCCCC2)n[nH]c1=S	0.383
CCn1c2ccccc2c2cc(NC(=O)CC(C)=O)ccc21	-0.32
CN1CCN(S(=O)(=O)c2cccc(C(=O)Nc3nc(-c4ccccc4)cs3)c2)CC1	-0.528
CC(C)CNC(=S)Nc1ccc(Oc2ccccc2)cc1	2.69
COC(=O)N/N=C/c1ccc([N+](=O)[O-])o1	-0.0263

Compound	z-score
O=C(COC(=O)COc1ccccc1Cc1ccccc1)Nc1cccnc1Cl	-0.941
CCn1c(NC(=O)Nc2cccc(C)c2C)cc2sccc21	3.12 (active)
Cc1ccc(-c2ccnc(=S)[nH]2)cc1	0.997
Cc1ccc(CNC(=O)C(=O)NCCC2=CCCCC2)cc1	-0.102
CC(=O)Nc1ccc(S(=O)(=O)NNC(=O)c2ccc(C)cc2)cc1	-0.161
COc1ccc(/C=c2\s/c(=C/C(=O)c3ccc(C)cc3)[nH]c2=O)cc1OC	0.46
Cc1ccc(NC(=S)NCc2ccccc2)cc1[N+](=O)[O-]	3.51 (active)
COc1ccc(NC(=O)CSc2nc(N)c3cc4c(nc3n2)CCCC4)cc1	-0.916
C/C(=N\NC(=S)NCCc1ccccc1)c1ccc(Cl)cc1	1.16
Cc1n[nH]c(C)c1SCC(=O)Nc1ccc(F)cc1	0.159
Cc1cc(NC(=O)C(=O)NCCN2CCN(C(=O)c3cccs3)CC2)ccc1Br	-0.64
CCOc1ccc(C(=O)NC(=S)N(Cc2ccccc2)Cc2ccccc2)cc1	11.7 (active)
O=C(NCC(=O)N(Cc1cccs1)C(C(=O)NC1CCCC1)c1ccco1)c1cccs1 (centres undefined)	0.741
CNC(=S)NNC(=O)c1sccc1C	-0.0354
CNC(=S)N=Nc1c(O)[nH]c2ccc(C(C)C)cc12	5.56 (active)
CN1C(=O)c2ccccc2N(C)C1c1cccs1 (centres undefined)	-1.51
CCCCn1c(SCC(=O)Nc2cc(C)on2)nnc1-c1cccnc1	2.11
Cc1ccc2oc(-c3cccc(NC(=O)c4cc(-n5cnnc5)ccc4Cl)c3)nc2c1	-0.0315
O=C1Nc2ccccc2C12OCCCO2	0.489
CCOC(=O)C1CCCN(C(=S)Nc2cccc(Cl)c2C)C1 (centres undefined)	-0.429
CCOc1ccc2c(c1)c(C(C)=O)c(C)n2-c1ccccc1	-1.1
Cc1cccc(Nc2nc(N)c([N+](=O)[O-])c(NCc3ccco3)n2)c1	2.38

Compound	z-score
CC(=O)Nc1cccc2c1C(=O)N(c1cccc(C)c1)C2=O	3.13 (active)
CC(C)c1ccccc1N=C1SCCN1C1CCS(=O)(=O)C1 (centres undefined)	0.193
CCCS(=O)(=O)N1CCCC(C(=O)NC2CCCCC2)C1 (centres undefined)	0.0604
CC12CCC(C(=O)Nc3ccc(SC(F)F)cc3)(CC1=O)C2(C)C (centres undefined)	0.519
Cc1cccc(N2CCN(C(=O)Cn3cnc4c3c(=O)n(C)c(=O)n4C)CC2)c1C	-0.973
CCn1c(Cc2ccccc2)nnc1SCC(=O)Nc1ccc(N2CCOCC2)c(Cl)c1	-0.645
CC(C)n1c(-c2ccccc2F)n[nH]c1=S	0.0711
O=C(CCS(=O)(=O)c1ccc(Cl)cc1)NCCN1C(=O)S/C(=C\c2ccccc2F)C1=O	-0.162
Cc1ccc(C(=O)Nc2cccnc2)cc1S(=O)(=O)N1CCOCC1	0.265
COC(=O)[C@H](C)NC(=O)Nc1cc(OC)ccc1OC	-0.238
CCn1c(SCC(=O)c2ccc(NC(C)=O)c(OC)c2)nnc1-c1ccc(NS(C)(=O)=O)cc1	-0.0548
CCCSc1nn2c(=O)c3ccccc3nc2s1	-0.252
Cn1ccnc1SCC(=O)Nc1ccc2nc(SCC(=O)NC3CC3)sc2c1	-0.00819
S=C(NCc1ccco1)Nc1cccc(Cl)c1	0.899
Cc1cc(C2=NNC(=NCc3ccccc3)SC2)c(C)n1-c1c(C)n(C)n(-c2ccccc2)c1=O	-0.278
S=C1NCCc2ccccc2C1c1ccccc1 (centres undefined)	-0.276
Cc1cccc(NC(=O)c2cc(Cl)nc3ccccc23)c1	-0.228
CCCCOC(=O)Nc1ccc(S(=O)(=O)Nc2ccc([N+](=O)[O-])cc2)cc1	0.51
CC(=O)Nc1ccc(NC(=O)CSc2nccn2Cc2ccccc2)cc1	2.89
CCC(C)N(C)Cc1cccc(C2(O)CCN(S(=O)(=O)c3ccc(F)cc3)CC2)c1 (centres undefined)	-0.276
COc1ccc(C(=O)CC(=O)C(=O)NCCc2cccc(C)c2)cc1	3.99 (active)
CCOc1ccc(-n2c(SCc3nc(-c4ccc(C)cc4)no3)nnc2-c2ccncc2)cc1	-0.127

Compound	z-score
CCC1CCCN1Cn1cnc2c([nH]c3ccc(OC)cc32)c1=O (centres undefined)	6.77 (active)
CCc1nc(N)c(C#N)c(-c2cccc3ccccc23)c1C	0.197
O=C(COc1ccccc1)Nc1cccc2c1CCCC2	-0.151
CC(C)c1ccccc1NC(=O)COC(=O)/C=C/c1cccc([N+](=O)[O-])c1	5.9 (active)
OCCN(CCO)CC(O)COCCC12CC3CC(CC(C3)C1)C2 (centres undefined)	0.239
CN(C)C(=O)CN(c1ccc2c(c1)OCO2)S(C)(=O)=O	-0.0253
Cc1cc(=O)oc(C)c1C(=O)N1CCN(C(c2ccccc2)c2ccccc2)CC1	0.596
O=c1ccc(/C=C/c2ccccc2)nn1Cc1ccc(Cl)cc1Cl	0.353
Cc1ccc(NCC(=O)Nc2cccc(S(=O)(=O)N(C)C)c2)c(Cl)c1	4.79 (active)
COc1ccccc1C(=O)NNC(=O)c1cccc(F)c1	-0.0578
CCC(C)n1c(SCC(=O)Nc2cc(C)on2)nc2ccccc2c1=O (centres undefined)	0.0932
CCCn1c(O)c(N=NC(=O)c2ccco2)c2ccccc21	3.17 (active)
COc1ccc2nc(N=Nc3ccc(O)c4ccccc34)sc2c1	5.85 (active)
CCOc1cc2[nH]c(=O)n(CCCCC(=O)N3CCCCCC3)c(=O)c2cc1OCC	2.21
CCCCn1nnc(NC(=S)NC(=O)c2cccs2)n1	0.0688
Cc1ccc(OC(=S)Nc2ccc(O)cc2)cc1	0.0849
O=C(Cn1nc(Cc2cccnc2)c2ccccc2c1=O)N1CCN(C(=O)c2ccco2)CC1	-0.426
CSc1nc(Sc2ccccc2)c2ccccc2n1	4.56 (active)
CC(=O)c1ccc(NC(=O)COC(=O)CCC(=O)c2cccs2)cc1	0.114
CC(C)Oc1cccc(C(=O)NC(=S)Nc2cccc(C(F)(F)F)c2)c1	0.755
COC(=O)c1ccc(/C=N\N2CCN(Cc3ccc(C)cc3)CC2)cc1	-0.269
